Test results from PubChem BioAssay AID782 (Emory University Molecular Libraries Screening Center, 2007).
Among all 220,000 compounds or so, about 800 (0.36%) were called active. The list comes from a sample in which actives are over-represented; it also holds similar structures and randomly drawn compounds. Unmarked numbers belong to inactive results.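 Rule for the calls: active = inhibition above about 30% (limit read from the data); inactive = the rest.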

Target: Eukaryotic translation initiation factor 4E (Mus musculus) + Eukaryotic translation initiation factor 4 gamma 1 (Homo sapiens) (UniProt P63073+Q04637)
Sequence (P63073 whole entry, looked up, the tested form may be a part): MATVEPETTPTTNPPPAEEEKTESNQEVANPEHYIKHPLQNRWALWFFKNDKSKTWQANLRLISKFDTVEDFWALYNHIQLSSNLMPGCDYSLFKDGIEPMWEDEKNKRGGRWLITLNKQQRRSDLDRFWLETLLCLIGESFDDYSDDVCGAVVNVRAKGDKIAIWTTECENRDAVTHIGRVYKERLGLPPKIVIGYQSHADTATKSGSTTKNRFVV
Sequence (Q04637 whole entry, looked up, the tested form may be a part): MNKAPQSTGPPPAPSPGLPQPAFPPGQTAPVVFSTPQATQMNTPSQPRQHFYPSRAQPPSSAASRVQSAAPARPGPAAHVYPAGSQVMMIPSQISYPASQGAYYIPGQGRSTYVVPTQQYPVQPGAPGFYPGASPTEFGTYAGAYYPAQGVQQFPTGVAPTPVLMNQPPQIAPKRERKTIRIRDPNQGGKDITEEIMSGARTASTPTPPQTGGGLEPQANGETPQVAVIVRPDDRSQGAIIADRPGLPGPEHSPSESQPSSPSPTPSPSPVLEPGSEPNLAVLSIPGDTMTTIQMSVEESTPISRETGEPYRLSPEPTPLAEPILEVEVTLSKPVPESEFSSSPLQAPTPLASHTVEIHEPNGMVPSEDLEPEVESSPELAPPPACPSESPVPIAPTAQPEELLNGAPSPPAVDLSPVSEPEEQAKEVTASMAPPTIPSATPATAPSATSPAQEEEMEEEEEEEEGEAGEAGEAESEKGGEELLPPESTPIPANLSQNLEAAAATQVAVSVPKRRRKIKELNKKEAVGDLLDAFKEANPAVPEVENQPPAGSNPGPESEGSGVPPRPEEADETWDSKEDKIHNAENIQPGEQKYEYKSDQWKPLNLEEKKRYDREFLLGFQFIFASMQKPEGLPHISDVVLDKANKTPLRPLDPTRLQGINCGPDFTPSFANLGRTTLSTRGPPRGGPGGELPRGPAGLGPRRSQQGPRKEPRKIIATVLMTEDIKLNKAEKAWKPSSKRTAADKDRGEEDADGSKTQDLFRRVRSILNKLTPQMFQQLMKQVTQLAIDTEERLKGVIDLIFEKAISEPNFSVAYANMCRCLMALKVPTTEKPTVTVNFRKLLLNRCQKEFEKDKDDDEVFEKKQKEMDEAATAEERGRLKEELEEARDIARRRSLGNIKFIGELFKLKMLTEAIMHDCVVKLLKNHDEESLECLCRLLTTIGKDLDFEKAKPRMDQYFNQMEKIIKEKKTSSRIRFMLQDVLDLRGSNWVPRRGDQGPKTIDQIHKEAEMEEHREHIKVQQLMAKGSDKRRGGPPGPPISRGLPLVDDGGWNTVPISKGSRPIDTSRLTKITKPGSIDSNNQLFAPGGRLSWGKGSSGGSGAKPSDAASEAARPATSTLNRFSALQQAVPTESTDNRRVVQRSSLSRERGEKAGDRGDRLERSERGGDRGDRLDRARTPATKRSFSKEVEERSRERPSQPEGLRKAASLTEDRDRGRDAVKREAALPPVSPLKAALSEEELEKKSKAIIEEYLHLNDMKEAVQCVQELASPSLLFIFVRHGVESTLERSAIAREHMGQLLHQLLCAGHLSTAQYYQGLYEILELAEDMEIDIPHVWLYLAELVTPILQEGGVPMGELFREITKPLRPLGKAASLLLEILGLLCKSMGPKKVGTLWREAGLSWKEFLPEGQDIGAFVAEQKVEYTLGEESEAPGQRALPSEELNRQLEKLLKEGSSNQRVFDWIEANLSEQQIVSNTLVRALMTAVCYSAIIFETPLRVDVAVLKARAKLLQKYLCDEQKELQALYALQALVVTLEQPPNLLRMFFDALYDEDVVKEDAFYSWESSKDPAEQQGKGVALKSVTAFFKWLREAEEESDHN
Experiment: blockers of eIF4G binding by eIF4E – biochemical, uHTS, TR-FRET, eIF4GI fragment, primary screen (AID 782);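 note: 0% = full FRET control wells and 100% = background wells lacking eIF4GI fragment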
Conditions: TR-FRET eIF4E-eIF4GI(517-606) binding, 2 h; at 21.7 µM; hits give high values

SMILES | inhibition
S=c1[nH]nc(-c2ccco2)n1/N=C/c1ccc(Br)s1 | 49.9% (active)
Cc1nc(Cl)c(C#N)c2c1CCCC2 | 5.36%
O=S(=O)(NCCc1ccc(F)cc1)c1cccc2cccnc12 | 68.5% (active)
CC(=O)Nc1ccc(S(=O)(=O)N(C)c2ccc(OCC(=O)OCC(=O)N3CCCCC3)cc2)cc1 | -2.79%
Cc1cc2nc3c(=O)n(Cc4ccccc4)c(=O)[nH]c3nc2cc1N | 7.59%
O=S(=O)(NCCOc1cccc2cccnc12)c1ccc(F)cc1 | -10.8%
Cc1ccc(S(=O)(=O)NNC(=S)NC(C)(C)C)cc1 | 2.84%
CCOc1ccc(/C=N/NC(=O)CSc2ccccn2)cc1O | -2.92%
O=C(COC(=O)/C=C/c1ccc(S(=O)(=O)N2CCCCCC2)cc1)NCc1ccccc1Cl | 2.41%
C=CCn1c(-c2sc(-c3ccccc3)nc2C)n[nH]c1=S | 3.95%
S=c1[nH]nc(-c2ccco2)n1/N=C/c1ccccc1 | -0.4%
Cc1cc(Br)ccc1SCC(=O)OCC(=O)NCc1ccc2c(c1)OCO2 | 2.11%
COc1ccc(NC(=O)COc2ccc(C(=O)OCC(=O)N(C)C3CCS(=O)(=O)C3)cc2OC)cc1 (stereo not given) | -0.66%
C=CCn1c(-c2ccc3[nH]c(C)c(C)c3c2)n[nH]c1=S | 31.9% (active)
CC1CC1C(=O)OCC(=O)c1c(N)n(C)c(=O)n(C)c1=O (stereo not given) | 1.81%
COC(=O)[C@@H]1C[C@@]2(O)[C@@H](O)[C@@H](O)[C@@H](O)C[C@H]2N1Cc1ccc(C)s1 | 96% (active)
O=C(c1ccc(F)cc1)N1CCCC(c2nc(-c3cccs3)no2)C1 (stereo not given) | 3.08%
Nc1ccc(S(=O)(=O)Nc2nccc(/C=C/c3ccc(Br)s3)n2)cc1 | 0.68%
CSc1nc(C)nc(C2CC2)c1C#N | -3.41%
CC(C)(C)c1ccc(/C=C2\SC(=O)N=C2N)cc1 | 2.64%
